# The list is not random: actives were taken first. Their share in the collection is about 6.9%.
# Mdm2 MdmX PPI = inhibitors of human Mdm2/MdmX interaction. O15151+Q00987. SaOS-2 split-luciferase Mdm2/MdmX complementation, luminescence. inhibition, % at 8 µM. 330,000 tested, 3% active;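 active = inhibition of at least 50% at 8 µM in the primary screen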
# Beta apoptosis = beta cell apoptosis inhibition; INS-1E cytokine-induced death, ATP luminescence, 48 h; percent of positive-control rescue, neutral wells zero; protection from apoptosis, % (test concentration not listed); 300,000 tested, 0.8% active;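 active = Every replicate reaches about 75%, or at least half do and their mean reaches it too, limit read from the data; inconclusive = At least half of replicates reach the limit but their mean does not; inactive = Under half of replicates reach the limit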;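 also: higher means more ATP so stronger rescue from cytokine killing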
# MPTP inh = inhibitors of mitochondrial permeability transition pore; isolated mouse mitochondria, Ca2+ swelling absorbance, 30 min; inhibition, % at 10 µM; 360,000 tested, 1.4% active; AID 602449;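 active = inhibition of 50% or more, scaled per plate between neutral and stimulator controls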
# NR3A LBD binder = modulators (binders) of human NR3A ligand-binding domain | NR3A LBD differential scanning fluorimetry, Tm shift; 0% = protein alone, 100% = glycine-bound protein | Tm shift relative to glycine control, % at 25 µM | 340,000 tested, 2.5% active | AID 1259313;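 active = melting temperature shift of at least 10% of the positive control shift, at one fixed dose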
# SKKanGAS inh = SKKanGAS growth inhibition | S. pyogenes SKKanGAS, kanamycin growth, BacTiter-Glo, 6 h | inhibition, % at 7.5 µM | 300,000 tested, 1.3% active;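 active = mean replicate score, as percent of positive control median, at least 50; inconclusive = mean below 50 but one replicate at or above 50; inactive = mean and every replicate below 50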;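 also: strain carries kanamycin resistance gene driven by streptokinase promoter and grows in 40 µg/ml kanamycin; loss of luminescence reflects streptokinase promoter inhibition or plain growth inhibition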
# CSC inhib = cancer stem cell inhibition. cancer stem cell-like cells viability, luminescence. inhibition, % at 7.5 µM. 300,000 tested, 1.1% active; in the data active = inhibition above about 75%; inconclusive = no clear call, values can overlap the other calls; tested in HMLE shEcad cells
# Mdm2 MdmX conf = human Mdm2/MdmX binding inhibition, confirmed. shares compounds with Mdm2 MdmX PPI. luminescent assay. inhibition, % at 8 µM. 10,000 tested, 55% active; in the data active = inhibition above about 40%
# Full FLuc ctr = inhibits full-length luciferase, flagging false Mdm2/MdmX hits | shares compounds with Mdm2 MdmX PPI | SaOS-2 full-length luciferase counterscreen, luminescence | inhibition, % at 8 µM | 6,200 tested, 77% active;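 active = mean inhibition at 8 µM reaching about 37%, which flags the compound as non-specific, limit read from the data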;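 also: p53-null SaOS-2 cells with luciferase driven by a doxycycline-inducible promoter; compound on cells about two nights before reading with doxycycline added after day one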
# MPTP counter = mitochondrial membrane potential, counter-screen; shares compounds with MPTP inh; isolated mitochondria, Rhodamine 123 fluorescence; inhibition, % at 10 µM; 5,000 tested, 78% active; AID 624504; in the data active = inhibition above about 22%
# MPTP swell DR = dose response confirmation of mitochondrial permeability transition pore inhibitors; 780 tested, 58% active; IC50, µM; shares compounds with MPTP inh; isolated mitochondria swelling, absorbance; in the data active = IC50 below about 20 µM
# MPTP counter DR = MPTP inhibitor counter-screen activity, dose response; shares compounds with MPTP inh; isolated mitochondria counterscreen, fluorescence read-out; IC50, µM; 780 tested, 49% active; in the data active = IC50 below about 80 µM
# Numbers stand for hits; . = inactive; ? = inconclusive; / = not tested or not shown; + = active, no number.
SMILES,Mdm2 MdmX PPI,Beta apoptosis,MPTP inh,NR3A LBD binder,SKKanGAS inh,CSC inhib,Mdm2 MdmX conf,Full FLuc ctr,MPTP counter,others
COc1ccc2c(c1)c(C(C)=O)c(C)n2-c1ccccc1,.,.,.,.,.,.,/,/,/,
N#Cc1c(Cl)nsc1NC(=O)c1ccccc1,76,78,78,11,.,.,52,71,89,
O=C(Nc1ccc(Cl)cc1)Nc1nnc(CSCc2ccc(Cl)cc2)s1,98,?,84,24,.,.,.,/,50,
C[C@H](CO)N1C[C@H](C)[C@@H](CN(C)S(=O)(=O)c2ccc(F)cc2)Oc2ccc(NC(=O)NC3CCCCC3)cc2C1=O,.,/,.,.,/,/,/,/,/,
COC(=O)c1cn[nH]c1NC(=S)Nc1ccc(C)cc1Cl,52,.,96,30,?,.,.,/,75,
Cc1ccccc1NC(=O)c1ccc(CN2CCC(Cc3ccccc3)CC2)cc1,58,.,56,.,.,.,.,82,.,MPTP swell DR=12;MPTP counter DR=36
c1ccc(CNc2nc(NCc3ccccc3)c3ccccc3n2)cc1,100,114,70,.,.,135,75,51,109,
Brc1ccc2ncnc(NCc3ccccc3)c2c1,84,.,59,.,.,.,81,53,88,
COc1ccc(/C=C2\SC(=S)N(CCCC(=O)N3CCN(C)CC3)C2=O)cc1OC,/,/,.,.,/,/,/,/,/,
O=C(Nc1ccc(F)cc1)c1cnc(-c2ccccc2)nc1-c1ccccc1,.,.,.,.,.,.,/,/,/,
O=C1CN(C(=O)CSc2nc(-c3ccccc3)cs2)c2ccccc2N1,.,.,.,.,.,/,/,/,/,
CCOC(=O)c1c(NC(=O)C(NCCN(C)C)c2ccccc2)sc2c1CCCC2 (centres undefined),94,.,81,.,.,.,.,69,.,
CC(C)Oc1ccccc1/C=N/NC(=O)C1CC1,.,/,.,.,.,.,/,/,/,
O=C(COc1ccc2c(-c3ccccc3)cc(=O)oc2c1)Nc1cccnc1,68,.,85,.,.,.,42,82,87,
CCOC(=O)[C@@H]1[C@H]2COc3cc(OC)ccc3[C@H]2N2C(=O)N(c3ccc(C(F)(F)F)cc3)C(=O)[C@]12C,91,108,84,.,/,102,.,/,90,
CCOC(=O)c1sc2nc(C)nc(NCCc3ccccn3)c2c1C,.,.,.,.,.,.,/,/,/,
COc1ccc(OC)c(NC(=O)c2cc(-c3cc(Cl)ccc3O)n[nH]2)c1,88,.,85,33,.,.,75,42,61,
Cn1c(=O)c2c([nH]c(OCc3ccc(Cl)cc3Cl)[n+]2Cc2ccc(F)cc2)n(C)c1=O,57,.,50,.,.,.,.,/,.,MPTP swell DR=.;MPTP counter DR=.
CNC(=O)c1cc(Oc2ccc(NC(=O)Nc3ccc(Cl)c(C(F)(F)F)c3)cc2)ccn1,97,/,57,12,/,124,89,52,46,
CC[C@H](C)C1OC(=O)[C@@H](C)[C@@H](CC)NC(=O)[C@H](C)N(C)C(=O)C(C)(C)C(=O)C(C)NC(=O)[C@H](Cc2ccc(OC)cc2)N(C)C(=O)[C@H](C(C)C)N(C)C(=O)CNC(=O)[C@H](CC(C)C)N(C)C(=O)CNC1=O (some centres undefined),/,/,.,/,/,/,/,/,/,
COC(=O)c1sc(N2C(=O)C(O)=C(C(=O)c3ccc(C)o3)C2c2cc(OC)ccc2OC)nc1C (centres undefined),.,.,.,/,.,.,/,/,/,
Cc1ccc2cc(CN(Cc3ccc(F)cc3)Cc3nnnn3C3CCCC3)c(=O)[nH]c2c1,.,.,.,.,.,.,/,/,/,
COC(=O)C1=C(C)N(Cc2ccccc2)C(=NCC(C)C)N[C@H]1c1cccc(C(F)(F)F)c1,99,.,86,.,/,.,51,.,.,
O=C(COC(=O)Cc1cccc(C(F)(F)F)c1)NC(=O)NC1CCCC1,.,.,.,.,/,.,/,/,/,
CCOc1ccc(CSCCNC(=S)Nc2ccc(OC)cc2)cc1,.,.,.,.,.,.,/,/,/,
SMILES,Mdm2 MdmX PPI,Beta apoptosis,MPTP inh,NR3A LBD binder,SKKanGAS inh,CSC inhib,Mdm2 MdmX conf,Full FLuc ctr,MPTP counter,others
COC(=O)CCCn1nc(NC(=O)COc2ccc(F)cc2)cc1C,.,.,.,.,.,.,/,/,/,
Cc1oc2ccc(OCc3ccc(Br)cc3)cc2c1C(=O)O,.,.,.,.,.,.,/,/,/,
O=C(COC(=O)C1CCN(c2ccc(C(F)(F)F)cn2)CC1)Nc1ccc(Cl)cn1,.,.,.,.,.,.,/,/,/,
O=C(CCSc1nc2ccccc2s1)N/N=C/c1c(O)ccc2ccccc12,82,85,77,.,.,80,82,.,63,
COC(=O)c1cn[nH]c1NC(=S)Nc1ccc(Cl)c(Cl)c1,56,.,99,11,.,.,.,/,81,
CC1CN(S(=O)(=O)c2ccc(C(=O)Nc3nc(-c4cc5ccccc5o4)cs3)cc2)CC(C)O1 (centres undefined),76,.,88,.,.,.,.,/,.,MPTP swell DR=.;MPTP counter DR=<2.5
CN(C)CCCNC(=S)NCC(c1ccc(Cl)cc1Cl)c1c[nH]c2ccccc12 (centres undefined),89,.,77,.,56,.,65,.,.,
CC(=O)N1c2ccc(S(=O)(=O)NCCC(=O)Nc3ccc(OC(F)(F)F)cc3)cc2CC1C (centres undefined),.,/,.,.,.,.,/,/,/,
CC(=O)/C=C(\C)Nc1ccccc1O,.,.,.,.,.,.,/,/,/,
Cc1cccc(N2CCN(C(=O)[C@H](C)N3C(=O)C4CC=CCC4C3=O)CC2)c1C (some centres undefined),.,.,.,.,/,.,/,/,/,
CN1CCCC(CN2c3ccccc3Sc3ccccc32)C1 (centres undefined),51,/,82,.,.,.,.,/,.,
O=S(=O)(NC1CC(NS(=O)(=O)OCC(Cl)(Cl)Cl)C2CCCCC12)OCC(Cl)(Cl)Cl (centres undefined),77,.,70,.,91,83,70,59,102,
O=C(O)/C=C/C(=O)Nc1nc(-c2ccc3ccccc3c2)cs1,.,.,.,.,.,.,/,/,/,
CCOc1ccc(-c2cnc(NCc3cccc4ccccc34)n2CCOC)cc1,88,.,89,.,.,.,.,/,97,
CCn1ccnc1CN(C)C(=O)c1ccc(OC2CCN(CCc3ccccc3)CC2)cc1,.,/,.,.,.,/,/,/,/,
